# Hit rate of the full screen: of about 310,000 compounds, about 3,900 (1.3%) were called active.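 How the source made its calls: active means compounds whose thallium flux B-score, printed positive for inhibition, exceeds three library SD while starting fluorescence stays within three; inactive means the rest.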 The entries come from a sample that favours actives as a whole.
# Target: Potassium voltage-gated channel subfamily KQT member 1 (Homo sapiens) (UniProt P51787)
# Test: inhibitors of human KCNQ1 channel, primary screen, cell-based, thallium flux, high-throughput (AID 2642);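 further: channel opened by potassium depolarization with thallium stimulus after 20 min compound exposure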
# Details: CHO-K1 KCNQ1, FluxOR thallium flux fluorescence, at 10 µM; stronger effect = higher value
# Chain of Potassium voltage-gated channel subfamily KQT member 1 (Homo sapiens) (P51787 whole entry, looked up): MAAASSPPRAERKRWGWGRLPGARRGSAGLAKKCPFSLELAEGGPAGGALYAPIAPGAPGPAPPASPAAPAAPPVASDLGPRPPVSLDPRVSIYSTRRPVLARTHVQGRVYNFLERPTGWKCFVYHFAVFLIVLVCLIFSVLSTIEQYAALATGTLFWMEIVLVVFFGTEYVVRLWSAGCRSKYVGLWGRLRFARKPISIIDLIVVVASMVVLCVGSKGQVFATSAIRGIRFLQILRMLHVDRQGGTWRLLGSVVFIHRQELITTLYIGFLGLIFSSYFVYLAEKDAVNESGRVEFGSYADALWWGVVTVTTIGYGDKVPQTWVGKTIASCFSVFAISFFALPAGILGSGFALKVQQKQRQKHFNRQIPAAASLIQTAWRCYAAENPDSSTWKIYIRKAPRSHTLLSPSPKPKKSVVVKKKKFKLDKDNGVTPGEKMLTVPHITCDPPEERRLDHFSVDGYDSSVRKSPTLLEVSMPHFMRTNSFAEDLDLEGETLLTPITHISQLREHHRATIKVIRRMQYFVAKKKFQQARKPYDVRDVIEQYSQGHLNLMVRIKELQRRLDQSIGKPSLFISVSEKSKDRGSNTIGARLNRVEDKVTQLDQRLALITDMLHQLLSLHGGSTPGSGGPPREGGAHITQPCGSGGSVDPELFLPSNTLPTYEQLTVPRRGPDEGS
row,SMILES,B-score
1,CN(C(=O)c1ccccc1)c1nccnc1C#N,inactive
2,COc1ccc(NC(=O)C(CC(C)C)NC(=O)C2CCC(C)CC2)cc1 (stereo not given),inactive
3,O=C(Nc1nnc(COc2ccccc2)s1)Nc1ccccc1F,inactive
4,CCc1ccc(NC(=O)NC(C)c2ccc3c(c2)OCO3)cc1 (stereo not given),inactive
5,O=C(Nc1ccccc1)N1CCN(C(=O)Nc2ccccc2)CC1,inactive
6,CC(=O)Nc1ccc(N2C(=O)CCC2=O)cc1C,inactive
7,CC(C)OCCCNC(=O)c1cc(Sc2ccc(F)cc2)nc2ccccc12,inactive
8,Cc1cc(C)cc(NC(=O)CCN2C(=O)c3ccccc3C2=O)c1,inactive
9,CCOC(=O)C1(Cc2ccccc2C(F)(F)F)CCN(C(=O)c2cc(C)n(C)n2)CC1,inactive
10,Cc1cc(Br)ccc1NC(=O)c1cnc(N2CCN(c3ccccn3)CC2)c2ccccc12,7 (active)
11,COc1ccc(-c2c(C#Cc3ccccc3)c3ccccc3n2C)cc1,inactive
12,CCCOc1ccc(C(=O)CCC(=O)OC(C)C(=O)Nc2ccc(NC(C)=O)cc2)cc1 (stereo not given),inactive
13,COc1ccccc1CC(=O)NCCc1c[nH]c2ccccc12,inactive
14,CC(C)(C)n1nnnc1C(c1cccs1)N(Cc1cccnc1)CC1CCCO1 (stereo not given),inactive
15,COc1c(C)cc(C(=O)C2CCCN(S(=O)(=O)c3c(C)noc3C)C2)cc1C (stereo not given),inactive
16,Cc1ccccc1NC(=O)CNc1ccccc1N1CCCCC1,inactive
17,COc1cc(S(=O)(=O)N2CCOCC2)ccc1NC(=O)COc1ccc(N(C)S(=O)(=O)c2ccc(C)cc2)cc1,13 (active)
18,Cc1cc(N2C(=O)C(O)=C(C(=O)c3ccc(C)o3)C2c2ccc(OCc3ccccc3)cc2)no1 (stereo not given),inactive
19,Cc1nnc(SC(C(=O)Nc2cc(Cl)cc(Cl)c2)c2ccccc2)[nH]c1=O (stereo not given),8 (active)
20,Cc1ccc(-c2nc(-c3cccnc3)sc2CC(=O)Nc2ccc(C)c(Cl)c2)cc1,11 (active)
21,Cc1nn2c(c1-c1ccccc1)N=C(c1ccco1)CC2c1ccccc1 (stereo not given),inactive
22,CNC(=O)c1ccsc1NC(=O)c1ccc(S(=O)(=O)N2CCc3ccccc32)cc1,7 (active)
23,CC1(C)Cc2c(cnn2-c2cccc(F)c2)C(NC(=O)c2cc[n+]([O-])cc2)C1 (stereo not given),inactive
24,CCOC(=O)c1c(NC(=O)CSc2cn(CC)c3ccccc23)sc2c1CCC2,inactive
25,O=C(c1ccncc1)N1CCN(S(=O)(=O)c2cccc([N+](=O)[O-])c2)CC1,inactive
26,CCc1cc(=O)oc2cc(C)cc(OCC(=O)N3CCC[C@@H]3C(=O)O)c12,inactive
27,CC(C)NS(=O)(=O)c1ccc(NC(=O)C2CCCCC2)cc1,inactive
28,CC(C)c1ccccc1OCC(O)CN(CC(O)COc1cccc2ccccc12)C(C)C (stereo not given),6 (active)
29,COc1ccc(-c2nc3ccccc3c(=O)n2CCc2ccc(O)cc2)cc1,inactive
30,COc1ccccc1N1CCN(c2ccc([N+](=O)[O-])nc2)CC1,inactive

# — PubChem BioAssay AID2642 (Johns Hopkins Ion Channel Center, 2010)
